Results on 5 molecules are retold here after PubChem BioAssay (NCATS).

As a reminder, the viability is a read-out of living cells in per cent, often relative to untreated cells.

Inconclusive results are not listed. Calls of active or inactive are those of the source. Unless noted, calls follow the shape of the dose curve; as a rule, active = well fitted curve in the direction sought with a large enough effect; inconclusive = small, poorly fitted or top-dose-only effect, or another doubt; inactive = no such curve, though single readings can be large; an effect the other way counts as inactive or inconclusive.

A short description of assay [1]: Quantitative High-Throughput drug screen in 47 multiple myeloma cell lines against the NCATS MIPE library collection: KMS34_JCRB cell viability assay (AID 1918985). Also: nearly all actives have a fitted effect of over 40% in size. Also: potency is read from the fitted curve at half-maximal effect. In a few lines:
(§1)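 500 cells/well per myeloma line exposed to pinned MIPE 4.0 compounds for 48 h at 37 °C, 5% CO2. Viability read as ATP by CellTiter-Glo luminescence, normalised to DMSO-only (100%) and media-only (0%) wells.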

Assay [2] in a line: Quantitative High-Throughput drug screen in 47 multiple myeloma cell lines against the NCATS MIPE library collection: OCIMY5_PLB cell viability assay (AID 1918988). Also: potency is read from the fitted curve at half-maximal effect; nearly all actives have a fitted effect of over 65% in size. In a few lines:
as §1

The nature of assay [3]: Quantitative High-Throughput drug screen in 47 multiple myeloma cell lines against the NCATS MIPE library collection: OPM1_PLB cell viability assay (AID 1918989). Also: nearly all actives have a fitted effect of over 40% in size. Also: potency is read from the fitted curve at half-maximal effect. Put shortly:
as §1

Assay [4] can be described thus: Quantitative High-Throughput drug screen in 47 multiple myeloma cell lines against the NCATS MIPE library collection: SKMM1_PLB cell viability assay (AID 1919863). Also: nearly all actives have a fitted effect of over 35% in size. Also: potency is read from the fitted curve at half-maximal effect. The following applies: SKMM1 myeloma viability, CellTiter-Glo ATP, 48 h; viability: stronger effect = lower value. Put shortly: as §1
In general terms: In ATP-based viability assays light output follows the ATP content of the culture.

Assay [5] in a line: Quantitative High-Throughput drug screen in 47 multiple myeloma cell lines against the NCATS MIPE library collection: U266_ATCC cell viability assay (AID 1919864). Also: nearly all actives have a fitted effect of over 35% in size. Also: potency is read from the fitted curve at half-maximal effect. In a few lines: as §1
The nature of assay [6]: Quantitative High-Throughput drug screen in 47 multiple myeloma cell lines against the NCATS MIPE library collection: XG6_PLB cell viability assay (AID 1919865). Also: potency is read from the fitted curve at half-maximal effect; nearly all actives have a fitted effect of over 40% in size. Put shortly:
as §1

The nature of assay [7]: Quantitative High-Throughput drug screen in 47 multiple myeloma cell lines against the NCATS MIPE library collection: XG1_PLB cell viability assay (AID 1919866). Also: nearly all actives have a fitted effect of over 35% in size. Also: potency is read from the fitted curve at half-maximal effect. In a few lines:
as §1

Assay [8] in a line: Quantitative High-Throughput drug screen in 47 multiple myeloma cell lines against the NCATS MIPE library collection: VP6_DJ cell viability assay (AID 1919867). Also: nearly all actives have a fitted effect of over 40% in size. Also: potency is read from the fitted curve at half-maximal effect. Put shortly:
as §1

Assay [9] can be described thus: Quantitative High-Throughput drug screen in 47 multiple myeloma cell lines against the NCATS MIPE library collection: UTMC2_PLB cell viability assay (AID 1919868). Also: nearly all actives have a fitted effect of over 55% in size. Also: potency is read from the fitted curve at half-maximal effect. The following applies: CellTiter-Glo ATP luminescence, 48 h; viability (% of DMSO control): at 45.8 µM (top of the series) unless noted. In a few lines: as §1
A short description of assay [10]: Quantitative High-Throughput drug screen in 47 multiple myeloma cell lines against the NCATS MIPE library collection: PE2_PLB cell viability assay (AID 1919869). Also: nearly all actives have a fitted effect of over 35% in size. Also: potency is read from the fitted curve at half-maximal effect. Put shortly: as §1
Assay [11] can be described thus: Quantitative High-Throughput drug screen in 47 multiple myeloma cell lines against the NCATS MIPE library collection: PCM6_Riken cell viability assay (AID 1919870). Also: nearly all actives have a fitted effect of over 30% in size. Also: potency is read from the fitted curve at half-maximal effect. Put shortly:
as §1

A short description of assay [12]: Quantitative High-Throughput drug screen in 47 multiple myeloma cell lines against the NCATS MIPE library collection: OPM2_DSMZ cell viability assay (AID 1919872). Also: nearly all actives have a fitted effect of over 30% in size. Also: potency is read from the fitted curve at half-maximal effect. Put shortly: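 CellTiter-Glo luminescence (ATP) after 48 h compound exposure, 37C/5% CO2; 500 cells/well; MIPE 4.0 approved/investigational drugs pinned in; DMSO = 100%, media only = 0% viability.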
The nature of assay [13]: Quantitative High-Throughput drug screen in 47 multiple myeloma cell lines against the NCATS MIPE library collection: KMS11_JCRBsus cell viability assay (AID 1919873). Also: nearly all actives have a fitted effect of over 50% in size. Also: potency is read from the fitted curve at half-maximal effect. Put shortly: as §1
Assay [14] is described as follows: Quantitative High-Throughput drug screen in 47 multiple myeloma cell lines against the NCATS MIPE library collection: KMS28BM_JCRB cell viability assay (AID 1919874). Also: nearly all actives have a fitted effect of over 35% in size. Also: potency is read from the fitted curve at half-maximal effect. Put shortly: as §1
A short description of assay [15]: qHTS drug screen for cell cycle checkpoint inhibitors in PARPi-resistant BRCA-mutant ovarian cancer cell lines. (AID 1963452; calls by dose curve; also: potency is read from the fitted curve at half-maximal effect). Conditions: PEO1/OlaR viability, CellTiter-Glo luminescence, 96 h; for Z-AUC: stronger effect = lower value. Put shortly: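 PEO1, PEO4 and PEO1/OlaR ovarian cancer cells, 600 per well, exposed 96 h at 37C to a dilution series. Viability read by CellTiter-Glo luminescence, normalized to DMSO and empty wells; activity summarized as Z-AUC.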
Background: Quantitative high-throughput screening tests each substance at several concentrations.

The nature of assay [16]: Quantitative High-Throughput drug screen in 47 multiple myeloma cell lines against the NCATS MIPE library collection: RPMI8226_ATCC cell viability assay (AID 1919871). Also: nearly all actives have a fitted effect of over 30% in size. Also: potency is read from the fitted curve at half-maximal effect. In a few lines:
as §1

The nature of assay [17]: qHTS for identification of novel therapeutic agents for treatment of microphthalmiaassociated transcription factor (MiT) renal cell carcinoma (RCC) (AID 1963991; calls by dose curve; also: potency is read from the fitted curve at half-maximal effect;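 as to z-score: curves scaled with 100% = DMSO viability and 0% = empty wells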). The following applies: CellTiter-Glo, 48 h; for z-score: stronger effect = lower value; for Potency: active = Z-AUC below -0.8 in all three lines. In a few lines: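 UOK109/UOK124/UOK145 (TFE3 fusions, three partners); 500 cells/well; MIPE v4.0, 1912 cpds, 11 conc.; 48 h, 37 C; CellTiter-Glo, 15 min RT; lum. Norm.: DMSO 100%, empty 0%.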

A short description of assay [18]: qHTS profiling for inhibitors of Plasmodium falciparum proliferation (AID 504749).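 Also: 0% = DMSO vehicle and full inhibition = artemisinin control; nearly all actives have a fitted effect of over 60% in size.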 The following applies: P. falciparum in erythrocytes, SYBR Green DNA, 72 h, at 28.7 µM (top of the series). Put shortly: (§2)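 P. falciparum-infected erythrocytes (0.3% parasitemia, 2.5% hematocrit) incubated with compound 72 h at 37 C, 5% CO2. Parasite DNA detected by SYBR Green after lysis, overnight at room temperature; normalised to 0.29 uM artemisinin and DMSO.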

Another assay relates to 3D7. The description is as above. Conditions: P. falciparum in erythrocytes, SYBR Green DNA, 72 h; series mostly up to 28.7 µM. Put shortly:
as §2

Where [19] appears, read: measured here: PEO1 parental Z-AUC.
[20] abbreviates: TFE3-RCC UOK109 viability, measured here: UOK109 Z-AUC.
Where [21] appears, read: TFE3-RCC viability, measured here: UOK124 Z-AUC.
Where [22] appears, read: TFE3-RCC viability, measured here: UOK145 Z-AUC.

Consider `CN(C)CCCN=c1c2ccccc2n(C)c2[nH]c(=O)n(C)c(=O)c12`, for which the Potency in assay [1] is 18700 nM (active); in assay [2], 18700 nM (active); in [3], 6620 nM (active); in [4] it was 14800 nM (active); in assay [5] it was 8330 nM (active); in [6], 5900 nM (active). In addition, the Potency is 14800 nM (active) in [7]; 14800 nM (active) in assay [8]; 16600 nM (active) in assay [10]; 14800 nM (active) in assay [11]; 20900 nM (active) in assay [12]; 14800 nM (active) in assay [13]. Moreover, the Potency in [14] was 16600 nM (active). Also, in assay [9], the viability (% of DMSO control) was 91.5% (active). Also, the Z-AUC was 0.193 (inactive) in assay [15], 1.79 in assay [15] (setting [19]) and 1.54 in [15] (measured here: PEO4 Z-AUC).

On to `CC1COC2(CCN(c3nc(=O)c4cc(C(F)(F)F)cc([N+](=O)[O-])c4s3)CC2)O1` (stereo not given), for which the Potency result in [1], in [3], in assay [5], in assay [7], in [8] and in assay [9] was “inactive” throughout. The Potency entry in [10], in [16], in [12], in [13] and in assay [14] was “inactive” throughout. Further, the viability in [4] is 134% (inactive). Besides, the Z-AUC is 0.328 (inactive) in [15], 0.189 in assay [15] (setting [19]) and 0.861 in assay [15] (measured here: PEO4 Z-AUC). Also, the z-score is 1.51 in assay [17] (setting [20]), 0.131 in assay [17] (setting [21]) and 0.808 in assay [17] (setting [22]).

As to `COc1c(N2C[C@@H]3CCCN[C@H]3C2)c(F)cc2c(=O)c(C(=O)O)cn(C3CC3)c12`, the Potency in assay [1] is 9350 nM (active); in assay [12], 6620 nM (active). The Potency entry in assay [3], in assay [5], in [7], in assay [10], in assay [11] and in assay [16] was “inactive” in each case. The Potency entry (in [13]; in assay [14]; in the assay with 3D7) was “inactive” each time. The Z-AUC in [15] was 0.687 (inactive); in [15] (setting [19]), 0.58; in assay [15] (measured here: PEO4 Z-AUC), 1.15. Further, the z-score was found to be 0.422 in [17] (setting [20]), 1.3 in [17] (setting [21]) and 1.53 in assay [17] (setting [22]). Also, the activity, negative = inhibition was -20.4% (inactive) in assay [18] (parasite line A) and -3.01% (inactive) in assay [18] (parasite line B).

Regarding `COC(=O)[C@]12CCC(C)(C)C[C@@H]1[C@@H]1C(=O)C=C3[C@@]4(C)C=C(C#N)C(=O)C(C)(C)[C@@H]4CC[C@@]3(C)[C@]1(C)CC2`, the Potency is 662 nM (active) in assay [1]; 209 nM (active) in [2]; 209 nM (active) in assay [3]; 469 nM (active) in assay [4]; 264 nM (active) in [5]; 372 nM (active) in [6]. For the same molecule, the Potency in [7] is 166 nM (active); in assay [8] it was 264 nM (active); in assay [9], 372 nM (active); in assay [10], 332 nM (active); in assay [16], 526 nM (active); in assay [12] it was 833 nM (active). For the same molecule, the values for the Potency in assay [13], in assay [14] and in assay [17] (TFE3-RCC UOK109 viability) were 187 nM (active), 264 nM (active) and 1180 nM (active), respectively. The results for the z-score in [17] (setting [20]), in [17] (setting [21]) and in assay [17] (setting [22]) were -1.73, -1.69 and -1.96, respectively.

For `CC[C@@H]1C(=O)N(C)c2cnc(Nc3ccc(C(=O)NC4CCN(C)CC4)cc3OC)nc2N1C1CCCC1`, the Potency in assay [1] is 187 nM (active); in [2] it was 37.2 nM (active); in assay [3], 93.5 nM (active); in [4], 235 nM (active); in assay [5] it was 23500 nM (active); in assay [8], 2960 nM (active). Further, the Potency is 7430 nM (active) in [11]; 59 nM (active) in assay [12]; 20.9 nM (active) in assay [13]; 11.8 nM (active) in [14]; 43.6 nM (active) in assay [15]; 4180 nM (active) in [17] (TFE3-RCC UOK109 viability). In addition, the Potency entry in assay [9] is “inactive”. Besides, the Z-AUC in [15] (setting [19]) is -2.65; in assay [15] (measured here: PEO4 Z-AUC), -2.67. For the same molecule, the z-score in [17] (setting [20]) was -0.898; in assay [17] (setting [21]) it was -2.05; in assay [17] (setting [22]), -1.29.
